Screens (PubChem BioAssay)
p53null 39C kill = selectivity test: cytotoxicity in p53 null cells, nonpermissive temperature; AID 904; 55,000 tested, 0.97% active; Potency, µM (titrated, usually from 46.1 µM), inactives show at the highest dose activity, negative = cell killing, hits mostly cytotoxic; H1299 p53-null (neo) cells, 39C, ATPlite viability, 24 h;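 further: potency means the concentration at half of the fitted maximal effect; 0% = DMSO only and -100% = full killing by 100 µM tamoxifen; nearly all actives have a fitted effect of over 50% in size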
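Concentration-response (up to 46 uM) was run for 24 h at the nonpermissive 39C on H1299-p53A138V or H1299-neo cells. ATP content was measured with ATPlite luminescence. AC50 values were Hill-modeled after normalizing between DMSO and 100 uM tamoxifen killing.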
p53null 32C tox = kills p53 null cells at the permissive temperature; H1299-neo p53 null cells, ATP luminescence, 24 h, 32C; 55,000 tested, 0.62% active; Potency, µM (series often up to 46.1 µM), without a hit: at the highest dose activity change, negative = cytotoxicity, actives largely listed as cytotoxic; AID 903;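 further: potency means the concentration at half of the fitted maximal effect; 0% = DMSO only and -100% = full killing by 100 µM tamoxifen; nearly all actives have a fitted effect of over 55% in size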
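H1299-neo (p53 null) cells, 600/well, treated 24 h at 32C with compound up to 46 uM; ATPlite luminescence viability, normalized to DMSO and 100 uM tamoxifen; AC50 by Hill fit.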
FH mod = Identification of activators of human fumarate hydratase by quantitative high-throughput screening; Potency, µM (series often up to 79.9 µM), for inactives: at the top dose activity change, negative = inhibition, actives largely listed as inhibitors; Fumarate hydratase, mitochondrial (Homo sapiens), P07954; FH coupled MDH/diaphorase resazurin fluorescence, 15 min; 54,000 tested, 0.22% active; AID 1347055, 2019; further: potency means the concentration at half of the fitted maximal effect; on the % scale 0 is the no-effect control and ±100 the full control effect; the screen sought activators but most active calls are inhibition curves; nearly all actives have a fitted effect of over 45% in size
Target sequence (P07954 whole entry, looked up): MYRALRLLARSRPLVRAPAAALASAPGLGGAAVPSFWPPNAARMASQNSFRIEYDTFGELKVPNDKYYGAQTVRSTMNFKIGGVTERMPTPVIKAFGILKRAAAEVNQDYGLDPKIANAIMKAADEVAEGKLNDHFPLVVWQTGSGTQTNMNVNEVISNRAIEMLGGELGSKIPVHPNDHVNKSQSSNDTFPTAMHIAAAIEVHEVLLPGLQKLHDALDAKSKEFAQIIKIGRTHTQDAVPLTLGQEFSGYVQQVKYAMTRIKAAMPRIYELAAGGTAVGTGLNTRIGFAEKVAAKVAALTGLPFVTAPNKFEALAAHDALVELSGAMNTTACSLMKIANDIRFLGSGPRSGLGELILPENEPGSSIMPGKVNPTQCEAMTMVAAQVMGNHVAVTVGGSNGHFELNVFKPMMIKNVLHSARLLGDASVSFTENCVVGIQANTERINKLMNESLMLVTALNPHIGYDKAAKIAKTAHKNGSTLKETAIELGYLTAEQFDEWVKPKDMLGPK
GPR32 ag = activates human resolvin D1 receptor GPR32 | O75388 | CHO-K1 GPR32 beta-arrestin PathHunter luminescence, 90 min; zero percent set by DMSO-only wells | 48,000 tested, 2.5% active | AID 1346428 | activation, % at 76.9 µM;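 active means activation of at least 60% and not above a set upper limit, about 1 call in 100 departs from these limits; inconclusive means activation of 40% to 60%, or above that upper limit; inactive means activation under 40%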; further: 0% is about no effect
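Readings come from a cell-based beta-arrestin complementation format: CHO-K1 GPR32 stable cells (2,500/well) treated 90 min with compounds, then beta-Gal substrate added for 1 h before chemiluminescence imaging.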
Starred values were filed as active, the others as inactive; ? = inconclusive; . = no result given; [ ] = remark or other dose. Rows were chosen to be rich in hits. Some 2.9% of all compounds tested hit in one or more screens of this group. Unless noted, the call rests on the fitted dose curve; in most records, active means well fitted curve in the direction sought with a large enough effect; inconclusive means small, poorly fitted or top-dose-only effect, or another doubt; inactive means no such curve, though single readings can be large; an effect the other way counts as inactive or inconclusive.

SMILES | p53null 39C kill | p53null 32C tox | FH mod | GPR32 ag
Cc1nc2nncn2c(NCc2ccc(Cl)cc2)c1C | -22% | 9% | -7% | 76*
COc1cc(/C=C/c2nc(C#N)c(N3CCCCCC3)o2)cc(OC)c1OC | -20% | -8% | 28µM* | -19
O=C1CC(c2ccc(Cl)cc2)c2cc3c(cc2N1)OCCO3 (stereo unspecified) | 14% | 27% | -18% | 80*
CCNC(=O)Nc1ccc(-c2nc3c(c(N4CCOCC4C)n2)CCN(C2COC2)C3)cc1 (stereo unspecified) | . | . | -4% | .
CC1(C)C[C@H]2C=C(C=O)[C@]3(C(=O)O)C[C@]3(C)[C@H]2C1 | . | . | 2% | .
CNC(=O)c1ccc(NC(=O)c2nsc3ccccc23)cc1 | 5µM* | 6.3µM* | -8% | -7
Cc1cccc(OCC(=O)Nc2ccc3nc(Nc4cccc(Cl)c4)cc(C)c3c2)c1 | ? | -7% | -7% | 103*
Cn1ncnc1[C@@H]1c2n[nH]c(=O)c3cc(F)cc(c23)N[C@H]1c1ccc(F)cc1 | . | . | -4% | .
CCOc1ccc(C2CC(=O)n3nc(-c4ccc(C)cc4)nc3S2)cc1OC (stereo unspecified) | 4% | -12% | -6% | 74*
O=C(Nc1ccccc1)Nc1ccc2snnc2c1 | -19% | ? | . | .
CC(C)CCn1c(/C=C/c2ccccc2)nc2ccccc21 | ? | ? | ? | -31
CCOc1ccc(NC(=O)NCCCN2CCN(c3ccc(F)cc3)CC2)cc1 | 9% | 7% | -3% | 9
CCc1ccccc1NC(=O)CSc1nnc(COc2ccccc2Cl)o1 | 8% | 5% | -26% | 69*
Cc1cc(Nc2cccc(Cl)c2)nc2ccc(NC(=O)COc3ccc(Cl)cc3)cc12 | -11% | -8% | -31% | 37
CCCCN(CCCC)CC(O)Cn1cc(/C=C/C(=O)c2ccccc2)c2ccccc21 (stereo unspecified) | ? | ? | -8% | 88*
CCc1ccc(OCC(=O)Nc2ncn[nH]2)c(Br)c1 | 1.3µM* | 2µM* | 2% | 2
COC(=O)C1(O)C(OC(C)=O)CCC2C3(CC(c4ccoc4)OC3=O)C(C)=CCC21C(=O)OC (stereo unspecified) | . | . | -3%[53.3 µM] | .
COc1cc(/C=C2\CC[C@H]3COC[C@@H](c4cc(F)c(F)c(F)c4)N3C2=O)ccc1-n1cnc(C)c1 | . | . | -2% | .
Cc1ccc(-n2ncc3c(N4CCN(C)CC4)ncnc32)cc1C | 5% | -21% | 1% | 75*
Cc1cccc(NC(=O)c2c(NC(=O)C(F)(F)F)sc3c2CCCCC3)c1 | ? | -8% | ? | 45
COC(=O)c1ccc(NC(=O)CSc2nc3cc4ccccc4cc3[nH]2)cc1 | -16% | -18% | -12% | 94*
COc1cc(C2c3c(-c4c(C)cc(C)cc4O)n[nH]c3C(=O)N2CCO)cc(OC)c1OC (stereo unspecified) | -10% | -4% | -2% | ?
COC(=O)NCC(c1cccnc1)N1CCN(c2ccc(F)cc2)CC1 (stereo unspecified) | 25µM* | ? | -2% | 6
CCCCCCCCCCCCOCCOCCOCCOCCOCCOCCOCCOCCOCCO | . | . | -15%[53.3 µM] | 99*
C=CC(=O)Nc1cccc(C)c1Nc1ncc2cc(-c3c(Cl)c(OC)cc(OC)c3Cl)ccc2n1 | . | . | -23% | .
SMILES | p53null 39C kill | p53null 32C tox | FH mod | GPR32 ag
C=C1C(OC(C)=O)C(=O)C2C(C)(C)C(OC(C)=O)CCC2(C)C1CC(OC(C)=O)/C(C)=C/COC(C)=O (stereo unspecified) | . | . | 33%[53.3 µM] | .
CCC(C)NC(=O)Cn1c(=O)cc(-c2ccccc2)c2c(C)nn(C)c21 (stereo unspecified) | -17% | 5% | -46% | 10
CCN(C(=O)CSc1ncc(S(=O)(=O)c2ccc(C)c(Cl)c2)c(=O)[nH]1)c1cccc(C)c1 | -4% | -5% | -20% | 75*
COc1ccc(-c2nc(SCC(=O)Nc3cccc(C(C)=O)c3)n[nH]2)cc1 | 25µM* | ? | ? | -2
CNC(C)C(=O)NC(C(=O)N1CCCC1C(=O)Nc1snnc1-c1ccccc1)C1CCCCC1 (stereo unspecified) | . | . | 3% | .
CC(C)COc1ccc(C(=O)Nc2nnc(S(=O)(=O)N(C)Cc3ccco3)s2)cc1 | 10µM* | ? | 0% | ?
COc1ccc(OC)c(NC(=O)CSc2n[nH]c(-c3ccccc3Cl)n2)c1 | -8% | 2% | 7.9µM* | 13
